Values quoted from earlier work in PubChem BioAssay AID977611.
The whole screen tested about 3,900 compounds, of which about 3,900 (100%) were called active. The limit is not given here; nearly all actives have Kd up to about 4200 µM. So high a share suggests a set chosen from earlier hits. The list shows a part of the results. *1 amine or outer side, *2 acyl side, *3 side chain or, on linkers, in order; H or OH if unused. Where a SMILES comes first, the peptide text is derived from it. Non-standard residues stand in square brackets, D forms with d. Square brackets hold non-standard residues; d marks the D form. Residues, ends and D or L forms follow the SMILES beside them. Peptide text beside a SMILES is read from it. [ ]: non-standard residue; d: D form. Thr(P(OH)3+) = C[C@@H](O[P+](O)(O)O)[C@H](N)C(=O)O; X1 = O=C([C@H](Cc1ccc(OS(O)(O)O)cc1)N[*:1])[*:2]; Orn(CH(NH2)2) = NC(N)NCCC[C@H](N)C(=O)O

Experiment: PubChem AID 977611
Conditions: PDB protein-ligand complexes, literature Kd

## NC1NC(=O)c2ncn([C@@H]3O[C@H](CO[P+](O)(O)O[P+](O)(O)N[P+](O)(O)O)[C@@H](O)[C@H]3O)c2N1 (stereo partly specified)
protein: Atlastin-1, PDB entry 4idn
  Kd: 5.77 µM (active)
protein: GTPASE IMAP FAMILY MEMBER 7, PDB entry 3zjc
  Kd: 9 µM (active)
protein: Methylmalonyl-CoA mutase accessory protein, PDB entry 4jyb
  Kd: 0.11 µM (active)

## O=C(O)CCc1c[nH]c2ccccc12
protein: Protease (Q7K, L33I, L63I, C67A, C95A mutation), PDB entry 4ejl
  Kd: 7.2 µM (active)

## O=C(O)c1c[nH]c2ccccc12
protein: INTEGRASE, PDB entry 4ahu
  Kd: 5400 µM (active)

## CSCC[C@H](NC(=O)CNC(=O)[C@@H](N)C(C)C)C(=O)N[C@@H](Cc1cnc[nH]1)C(=O)N[C@@H](CO[P+](O)(O)O)C(=O)N[C@@H](CCCCN)C(=O)NCC(=O)N[C@H](C(=O)N[C@@H](CCC(N)=O)C(=O)N[C@H](C(=O)O)[C@@H](C)O)[C@@H](C)O
protein: DYNEIN LIGHT CHAIN 1, CYTOPLASMIC, PDB entry 3zkf
  Kd: 0.96 µM (active)

## H-VGMHSKGTQTA-OH
protein: DYNEIN LIGHT CHAIN 1, CYTOPLASMIC, PDB entry 3zke
  Kd: 0.16 µM (active)

## NCc1csc(-c2cccs2)n1
protein: CATIONIC TRYPSIN, PDB entry 4aba
  Kd: 153 µM (active)

## Cc1noc(C)c1-c1cc(NS(=O)(=O)c2ccccc2)cc(C(=O)O)c1
protein: ATPase family AAA domain-containing protein 2 ATAD2A bromodomain, PDB entry 4tu4
  Kd: 175 µM (active)

## O=C(O)c1cccc2ccoc12
protein: INTEGRASE, PDB entry 4ahs
  Kd: 6400 µM (active)

## O=C(O)Cc1cc(O)ccc1O
protein: HOMOGENTISATE 1,2-DIOXYGENASE, PDB entry 4aq6
  Kd: 15.8 µM (active)

## H-AFFAQLQLDAETGEFL-OH
protein: Kelch-like ECH-associated protein 1, PDB entry 2flu
  Kd: 0.02 µM (active)

## CC(C)C[C@H](NC(=O)[C@H](CC(C)C)NC(=O)CNC(=O)[C@@H](NC(=O)[C@H](CC(=O)O)NC(=O)[C@H](CC(=O)O)NC(=O)[C@H](Cc1ccc(OS(O)(O)O)cc1)NC(=O)[C@H](Cc1ccc(OS(O)(O)O)cc1)NC(=O)[C@H](CO)NC(=O)[C@@H](NC(=O)[C@@H](NC(=O)CNC(=O)[C@H](Cc1ccccc1)NC(=O)[C@@H](NC(=O)[C@H](CCC(=O)O)NC(=O)[C@@H](N)C(C)C)[C@@H](C)O)[C@@H](C)O)[C@@H](C)O)C(C)C)C(=O)O (H-VETFGTTS[X1][X1]DDVGLL-OH)
protein: CC chemokine (CCL11/ eotaxin-1), PDB entry 2mpm
  Kd: 1.3 µM (active)

## CC(C)C[C@H](NC(=O)[C@H](Cc1ccccc1)NC(=O)[C@H](CCC(=O)O)NC(=O)[C@H](C)NC(=O)[C@@H](NC(=O)[C@H](CC(C)C)NC(=O)[C@H](CCC(=O)O)NC(=O)[C@H](CC(=O)O)NC(=O)[C@H](CCC(=O)O)NC(=O)[C@H](CO)NC(=O)[C@H](C)N)C(C)C)C(=O)N[C@@H](CCC(N)=O)C(=O)N[C@@H](CC(=O)O)C(=O)N[C@@H](CCC(N)=O)C(=O)N[C@@H](CC(N)=O)C(=O)O (H-ASEDELVAEFLQDQN-OH)
protein: PEROXISOMAL MEMBRANE PROTEIN PEX14, PDB entry 4bxu
  Kd: 0.1 µM (active)

## CC(C)C[C@H](NC(=O)[C@@H](N)CO)C(=O)N[C@@H](CCC(=O)O)C(=O)N[C@H](C(=O)N[C@H](C(=O)N[C@@H](CCC(=O)O)C(=O)N[C@@H](C)C(=O)N[C@@H](CC(=O)O)C(=O)N[C@@H](C)C(=O)N[C@H](C(=O)N[C@@H](Cc1ccccc1)C(=O)N[C@H](C(=O)N[C@@H](CCC(N)=O)C(=O)O)C(C)C)[C@@H](C)O)[C@@H](C)O[P+](O)(O)O)C(C)C (H-SLEV[Thr(P(OH)3+)]EADATFVQ-OH)
protein: FHA1 Domain of Rad53, PDB entry 1k3q
  Kd: 0.3 µM (active)

## CC(C)C[C@H](NC(=O)[C@H](CCC(=O)O)NC(=O)[C@H](CCC(N)=O)NC(=O)[C@@H](NC(=O)[C@H](CO)NC(=O)[C@@H](N)C(C)C)[C@@H](C)O[P+](O)(O)O)C(=O)N[C@@H](Cc1ccc(O)cc1)C(=O)N[C@@H](CO)C(=O)O (H-VS[Thr(P(OH)3+)]QELYS-OH)
protein: mammalian MDC1 FHA domain, PDB entry 3va4
  Kd: 40 µM (active)

## H-DDFGGFEAAET-OH
protein: ADP-ribosylation factor binding protein GGA1, PDB entry 1om9
  Kd: 70 µM (active)

## C[C@H](NC(=O)[C@@H](N)CO)C(=O)N[C@@H](CCCNC(N)N)C(=O)N[C@@H](Cc1c[nH]c2ccccc12)C(=O)N[C@@H](CCCNC(N)N)C(=O)N[C@@H](Cc1ccccc1)C(=O)N1CCC[C@H]1C(=O)N[C@@H](C)C(=O)N[C@@H](CCCNC(N)N)C(=O)N1CCC[C@H]1C(=O)NCC(=O)N[C@H](C(=O)O)[C@@H](C)O
protein: Menin (A541T mutation), PDB entry 4gq6
  Kd: 0.053 µM (active)

## H-EPQAPWME-OH
protein: antibody Fab, PDB entry 3uyr
  Kd: 0.127 µM (active)

## H-EWGPWV-NH2
protein: AP-1 COMPLEX SUBUNIT GAMMA-LIKE 2, PDB entry 2ymt
  Kd: 0.01 µM (active)

## CC(C)C[C@@H](NC(=O)[C@H]1CCCN1C(=O)[C@@H](Cc1c[nH]c2ccccc12)NC(=O)[C@@H](Cc1c[nH]c2ccccc12)NC(=O)[C@H](N)CC(=O)O)C(=O)N[C@H](C)C(=O)N[C@H](Cc1ccccc1)C(=O)N[C@H](CCC(=O)O)C(=O)N[C@H](C)C(=O)N[C@H](CC(C)C)C(=O)N[C@H](CC(C)C)C(=O)N[C@H](CCCNC(N)N)C(=O)O
protein: human MDM2 (Synthetic construct, 25-109), PDB entry 3iwy
  Kd: 0.053 µM (active)

## CC(C)C[C@H](NC(=O)[C@H](Cc1c[nH]c2ccccc12)NC(=O)[C@H](CC(=O)O)NC(=O)[C@H](CCC(N)=O)NC(=O)[C@H](CC(N)=O)NC(=O)[C@H](CCCNC(N)N)NC(=O)[C@@H]1CCCN1C(=O)CNC(=O)[C@@H](N)CCC(=O)O)C(=O)O (H-EGP[Orn(CH(NH2)2)]NQDWL-OH)
protein: H-2 class I histocompatibility antigen (Y159F mutation), PDB entry 4iho
  Kd: 8 µM (active)

## CC[C@H](C)[C@H](NC(=O)[C@H](CC(=O)O)NC(=O)[C@H](Cc1ccc(O)cc1)NC(=O)[C@H](C)NC(=O)[C@H](C)NC(=O)CN)C(=O)N[C@@H](CO[P+](O)(O)O)C(=O)N[C@@H](CCC(N)=O)C(=O)N[C@H](C(=O)N[C@@H](Cc1ccccc1)C(=O)N1CCC[C@H]1C(=O)N[C@@H](Cc1ccccc1)C(=O)N[C@@H](C)C(=O)N[C@@H](C)C(=O)O)C(C)C
protein: Breast cancer type 1 susceptibility protein, PDB entry 1t2v
  Kd: 0.4 µM (active)

## CSCC[C@H](NC(=O)[C@H](CCCCN)NC(=O)[C@@H](N)CCCCN)C(=O)N[C@H](C(=O)N[C@@H](Cc1ccccc1)C(=O)N[C@@H](CCC(N)=O)C(=O)N[C@H](C(=O)N1CCC[C@H]1C(=O)N[C@H](C(=O)N[C@@H](CC(=O)O)C(=O)N1CCC[C@H]1C(=O)N[C@@H](CC(C)C)C(=O)N[C@@H](CCC(=O)O)C(=O)O)[C@@H](C)O)[C@@H](C)O[P+](O)(O)O)[C@@H](C)O (H-KKMTFQ[Thr(P(OH)3+)]PTDPLE-OH)
protein: FHA1 Domain of Rad53, PDB entry 1k3n
  Kd: 10.2 µM (active)

## H-SAVLQKKITDYFHPKK-OH
protein: human proliferating cell nuclear antigen(PCNA), PDB entry 1vyj
  Kd: 0.1 µM (active)

## H-SVPIQCTDKTDKQEALFK-OH
protein: human tumor necrosis factor receptor(TRAF3), PDB entry 1l0a
  Kd: 23.9 µM (active)
